# Laboratory results from PubChem BioAssay AID720707 (National Center for Advancing Translational Sciences (NCATS), 2013).
# Screen size: about 360,000 compounds; about 270 (0.075%) were called active. The call rests on the fitted dose curve; in most records, active means well fitted activation curve with a large enough effect; inconclusive means small, poorly fitted or top-dose-only effect; inactive means no such curve, though single readings can be large or run the other way. What follows is part of a selection rich in actives, with near analogues and random picks from the rest.
# Target: Rap guanine nucleotide exchange factor 3 (Homo sapiens) (UniProt O95398)
# Assay: qHTS for Agonist of cAMP-regulated guanine nucleotide exchange factor 3 (EPAC1): primary screen; further: nearly all actives have a fitted effect of over 60% in size
# Conditions: biochemical assay; series mostly up to 154 µM; activation: at the top concentration
# Description: In multi-cellular eukaryotic organisms, the effects of cAMP are transduced by two ubiquitously-expressed intracellular cAMP receptors, the classic protein kinase A/cAMP-dependent protein kinase (PKA/cAPK) and the more recently discovered exchange protein directly activated by cAMP/cAMP-regulated guanine nucleotide exchange factor (EPAC/cAMP-GEF). Both PKA and EPAC are ubiquitously expressed in all tissues, and an increase in intracellular cAMP levels will lead to the activation of both PKA and EPAC. Therefore, careful dissections of the individual role and relative contribution of EPAC and PKA within the overall cAMP signaling in various model systems are critical for further elucidating the mechanism of cAMP signaling. To date no EPAC-specific antagonists and agonist, as well as isoform-specific agonists have been reported, and developing EPAC-specific pharmacological probes to determine the physiological functions that EPAC play in the overall cAMP-mediated signaling remains a major challenge within the research field. Furthermore, identified regulators of EPAC may lead to new mechanism-based therapeutic strategies specifically targeting the EPAC / cAMP-signaling components as EPAC has been implicated to play important roles in major human pathological conditions such as diabetes, heart disease, and cancer.
# This qHTS will be used to screen the Molecular Libraries Small Molecule Repository (MLSMR) as a concentration-titration series using the NCGC unique quantitative screening (qHTS) platform to find activators for EPAC1. In addition, this assay will also be used as a counterscreen for the EPAC2 qHTS. This fluorescent based assay is developed and validated for EPAC1 that measures exchange using EPAC effector Rap1 complex with BODIPY-GDP, a GDP analog with a tethered fluorophores. Activators are identified by monitoring the change in fluorescence signal as the exchanged free BODIPY-GDP has a reduced fluorescence compared to Rap1-bound BODIPY-GDP. Increase in signal (activation) is the desired outcome for the EPAC1 agonist while no activity in this assay is desired for the EPAC2 agonist counterscreen.
# [1] de Rooij, J., Zwartkruis, F. J., Verheijen, M. H., Cool, R. H., Nijman, S. M., Wittinghofer, A., and Bos, J.L. (1998) Nature 396, 474-477
# NIH Chemical Genomics Center [NCGC]
# NIH Molecular Libraries Probe Centers Network [MLPCN]
# Assay Submitter (PI): Xiaodong Cheng, The University of Texas Medical Branch
# Briefly, three uL of reagents (100 nM EPAC1, 250 nM RAP1B-BODIPY-GDP, 50 uM GDP) were dispensed into a 1536-well Greiner black solid-bottom medium binding assay plate. Controls and test compounds (23 nL) were transferred to the plate via a Kalypsys pin tool equipped with a 1536-pin array. The plates were centrifuged at 1,000 rpm for 15 seconds followed by 5 minute incubation at room temperature. The assay plates were read at 5 minute intervals for 30 minutes in the ViewLux plate reader using 480nm excitation and 540nm emission filters. The results were normalized to the agonist positive control of 6.5 mM cAMP.
# Potency means the concentration at half of the fitted maximal effect.
# Rap guanine nucleotide exchange factor 3 (Homo sapiens), sequence (O95398 whole entry, looked up): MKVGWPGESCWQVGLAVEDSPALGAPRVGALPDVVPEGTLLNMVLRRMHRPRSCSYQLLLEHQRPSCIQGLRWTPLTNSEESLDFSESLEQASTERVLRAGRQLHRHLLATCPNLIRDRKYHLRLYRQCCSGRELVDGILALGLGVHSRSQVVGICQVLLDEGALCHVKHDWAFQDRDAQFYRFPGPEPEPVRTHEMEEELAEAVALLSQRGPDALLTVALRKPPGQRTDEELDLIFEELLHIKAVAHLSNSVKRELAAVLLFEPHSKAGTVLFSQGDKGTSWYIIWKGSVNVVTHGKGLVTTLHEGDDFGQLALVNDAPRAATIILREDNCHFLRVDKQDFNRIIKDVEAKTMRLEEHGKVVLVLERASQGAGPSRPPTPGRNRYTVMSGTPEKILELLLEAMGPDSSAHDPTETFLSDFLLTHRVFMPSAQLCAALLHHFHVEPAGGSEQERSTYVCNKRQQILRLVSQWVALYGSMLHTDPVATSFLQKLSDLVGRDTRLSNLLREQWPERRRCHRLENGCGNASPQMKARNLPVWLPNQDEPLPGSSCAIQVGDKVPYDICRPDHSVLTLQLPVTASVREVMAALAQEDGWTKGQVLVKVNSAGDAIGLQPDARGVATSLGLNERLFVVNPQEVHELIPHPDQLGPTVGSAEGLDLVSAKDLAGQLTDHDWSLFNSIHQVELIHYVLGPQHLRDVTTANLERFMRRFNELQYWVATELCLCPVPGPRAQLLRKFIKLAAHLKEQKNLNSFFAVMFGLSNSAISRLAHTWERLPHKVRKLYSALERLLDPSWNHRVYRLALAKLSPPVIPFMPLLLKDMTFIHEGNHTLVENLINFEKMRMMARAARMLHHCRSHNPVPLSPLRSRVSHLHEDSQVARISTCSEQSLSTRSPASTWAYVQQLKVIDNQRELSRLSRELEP
SMILES,activation,Potency
COc1cc(OC)cc(C(=O)NCC(=O)N2CCCCCCC2)c1,-5.76% (inactive),
CN1CCN(C2=NCCO2)CC1,-0.11% (inactive),
CCC(C)NC(=O)Cn1nc(C(F)(F)F)c2c1CCC2 (stereo not drawn),-4.09% (inactive),
CCOC(=O)C1CCCN(C(=O)c2sc3nc(C)nc(N4CCOCC4)c3c2C)C1 (stereo not drawn),0.4% (inactive),
CCOc1ccc(NS(=O)(=O)c2ccc(Cl)c(C(=O)N(C)Cc3cccnc3)c2)cc1,-9.4% (inactive),
CCOC(=O)N1CCC(N(CCOC)C(=O)Nc2ccc(C)c(C)c2)CC1,7.87% (inactive),
Cn1cnc([N+](=O)[O-])c1Nc1ccccc1O,-3.09% (inactive),
Oc1ccc2ccc3cccc[n+]3c2c1,,89.1 µM (active)
COc1cc(Cl)c(C)cc1NC(=O)CSc1nnc(CN2CCCC2)o1,-0.0539% (inactive),
Cc1cc(Cl)ccc1NNC(=O)c1snnc1C,-2.36% (inactive),
CCNC(=O)c1cnn(-c2ccccc2)c1-c1ccccc1,6.35% (inactive),
CC(=O)Nc1ccc(S(=O)(=O)NNC(=O)CCc2ccccc2)cc1,-0.565% (inactive),
CCOc1ccc(CC(=O)Nc2ccc(S(=O)(=O)Nc3cc(C)on3)cc2)cc1OCC,-2.8% (inactive),
O=C(CN1CCc2ccccc2C1)Nc1cccc(S(=O)(=O)N2CCOCC2)c1,-0.384% (inactive),
COCCCNc1nc2ccccc2nc1NS(=O)(=O)c1ccc(F)cc1,-1.08% (inactive),
Nc1ccc2nc3c(=O)[nH]c(=S)[nH]c3nc2c1,,89.1 µM (active)
Cc1nn2c(NCCN(C)C)c3c(nc2c1-c1ccccc1)CCC3,1.01% (inactive),
COCCn1c(SCC(=O)N2CCCCCC2)nc2c(c1=O)SCC2,0.332% (inactive),
CC(=O)Nc1ccc(NC(=O)CN2C(=O)COc3ccc(S(=O)(=O)N4CCCCC4)cc32)cc1,15.4% (inactive),
O=C(O)CSCNC(=O)CC12CC3CC(CC(C3)C1)C2,2.38% (inactive),
CCC1CCCCN1C(=S)Nc1ccc(S(=O)(=O)Nc2ncccn2)cc1 (stereo not drawn),12.6% (inactive),
C=CCNC(=O)COC(=O)CNC(=O)c1cc(Cl)cc([N+](=O)[O-])c1,7.93% (inactive),
CN(CC(=O)Nc1ccccc1[N+](=O)[O-])Cc1ccc(Br)cc1,-0.157% (inactive),
COC(=O)/C=C(\Oc1ccccc1)C1(O)CCCCC1,-5.2% (inactive),
CCOC(=O)c1cnn2c(SC)ncnc12,8.61% (inactive),
CCc1cccc(CC)c1N1C(=O)CC(Sc2ccccc2N)C1=O (stereo not drawn),8.79% (inactive),
CC(Cc1cccs1)NC(=O)c1cccc(Cl)c1 (stereo not drawn),5.93% (inactive),
O=C(c1ccc(CS(=O)Cc2ccccc2Cl)o1)N1CCN(c2ccccc2)CC1 (stereo not drawn),11% (inactive),
